Experimental data reported in PMC7862700, “An all-to-all approach to the identification of sequence-specific readers for epigenetic DNA modifications on cytosine”.

Tests used:
Test in all cases: DAPPL (digital affinity profiling via proximity ligation, sequencing); 10 mM Tris-HCl pH 7.5, 50 mM NaCl, 1 mM DTT, 4% glycerol, room temperature, 30 min; GST-TFs on glutathione beads, 16-mer random dsDNA library, 0.1% formaldehyde crosslink after washing; high values mean tight binding
FLI1 = target: T1, FLI1 (Homo sapiens, UniProt Q01543 1-452); details: protein: recombinant; tags: N-terminal GST; dsDNA, one strand shown
T1 sequence: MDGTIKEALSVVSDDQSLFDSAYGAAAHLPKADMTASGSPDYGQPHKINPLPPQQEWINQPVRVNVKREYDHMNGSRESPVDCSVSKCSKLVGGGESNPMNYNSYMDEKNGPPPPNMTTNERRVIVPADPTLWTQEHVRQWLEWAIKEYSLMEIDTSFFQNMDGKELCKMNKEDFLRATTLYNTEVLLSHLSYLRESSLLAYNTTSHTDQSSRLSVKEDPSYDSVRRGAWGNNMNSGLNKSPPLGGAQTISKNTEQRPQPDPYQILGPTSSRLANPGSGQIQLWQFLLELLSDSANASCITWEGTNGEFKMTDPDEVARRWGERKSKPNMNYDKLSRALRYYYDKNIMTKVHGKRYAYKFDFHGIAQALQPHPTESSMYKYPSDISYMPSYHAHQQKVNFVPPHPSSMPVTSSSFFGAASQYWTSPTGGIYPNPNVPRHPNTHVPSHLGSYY
Procedure, shortened: (§1)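 Pools of DNA-barcoded human transcription factors, expressed in yeast as GST fusions on glutathione beads and combined with a tag-only sample, were incubated with 200 nmole of a 16-mer random double-stranded DNA library. Incubation took 30 min at room temperature in Tris/NaCl/DTT/glycerol buffer and was followed by washing, 0.1% formaldehyde crosslinking, proximity ligation (BsaI/T4 ligase, 1 h, 37 °C), PCR amplification and sequencing on an Illumina NextSeq500. Binding signal is the ratio of a hexamer's read frequency for a factor to its frequency for the tag-only sample.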

ELK1 = target: T2, ELK1 (Homo sapiens, UniProt P19419 1-428); details: protein: recombinant; tags: N-terminal GST; dsDNA, one strand shown
T2 sequence: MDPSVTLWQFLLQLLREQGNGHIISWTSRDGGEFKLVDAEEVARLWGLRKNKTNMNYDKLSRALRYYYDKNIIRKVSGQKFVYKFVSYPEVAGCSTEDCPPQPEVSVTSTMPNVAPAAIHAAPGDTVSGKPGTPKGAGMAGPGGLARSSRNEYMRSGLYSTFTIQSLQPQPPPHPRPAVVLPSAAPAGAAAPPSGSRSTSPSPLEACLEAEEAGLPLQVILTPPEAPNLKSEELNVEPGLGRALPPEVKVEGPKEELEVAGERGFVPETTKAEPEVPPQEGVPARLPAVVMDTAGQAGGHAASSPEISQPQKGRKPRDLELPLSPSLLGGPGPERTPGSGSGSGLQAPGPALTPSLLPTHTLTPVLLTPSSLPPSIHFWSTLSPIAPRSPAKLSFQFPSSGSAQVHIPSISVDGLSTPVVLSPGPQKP
Procedure, shortened: as §1

GABPA = target: T3, GABPA (Homo sapiens, UniProt Q06546 1-454); details: protein: recombinant; tags: N-terminal GST; dsDNA, one strand shown
T3 sequence: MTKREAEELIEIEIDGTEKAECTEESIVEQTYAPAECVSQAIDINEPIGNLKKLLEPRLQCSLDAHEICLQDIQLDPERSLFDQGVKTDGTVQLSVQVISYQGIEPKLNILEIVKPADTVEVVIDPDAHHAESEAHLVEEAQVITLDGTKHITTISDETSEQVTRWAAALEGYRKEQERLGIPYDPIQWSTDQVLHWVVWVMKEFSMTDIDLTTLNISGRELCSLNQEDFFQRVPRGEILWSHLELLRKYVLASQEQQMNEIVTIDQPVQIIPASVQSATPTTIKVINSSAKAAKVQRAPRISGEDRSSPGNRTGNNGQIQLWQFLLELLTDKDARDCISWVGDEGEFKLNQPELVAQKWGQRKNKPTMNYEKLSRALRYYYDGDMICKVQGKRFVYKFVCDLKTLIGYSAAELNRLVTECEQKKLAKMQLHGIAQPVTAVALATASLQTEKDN
Procedure, shortened: as §1

ERG = target: T4, ERG (Homo sapiens, UniProt P11308 1-479); details: protein: recombinant; tags: N-terminal GST; dsDNA, one strand shown
T4 sequence: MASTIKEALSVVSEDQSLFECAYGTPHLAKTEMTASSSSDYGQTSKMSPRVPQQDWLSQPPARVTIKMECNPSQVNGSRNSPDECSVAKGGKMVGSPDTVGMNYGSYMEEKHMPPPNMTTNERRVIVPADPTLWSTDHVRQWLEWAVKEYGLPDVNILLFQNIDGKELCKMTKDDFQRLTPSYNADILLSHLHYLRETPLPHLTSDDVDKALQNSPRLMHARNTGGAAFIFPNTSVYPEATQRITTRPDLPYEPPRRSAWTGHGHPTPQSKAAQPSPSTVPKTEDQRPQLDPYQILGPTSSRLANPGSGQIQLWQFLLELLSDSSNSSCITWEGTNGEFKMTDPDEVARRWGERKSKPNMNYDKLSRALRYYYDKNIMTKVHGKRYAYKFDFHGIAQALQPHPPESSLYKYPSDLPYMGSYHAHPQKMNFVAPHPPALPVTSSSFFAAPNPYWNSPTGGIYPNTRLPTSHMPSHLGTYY
Procedure, shortened: as §1

ELF1 = ELF1 (Homo sapiens, UniProt P32519 1-619); details: protein: recombinant; tags: N-terminal GST; dsDNA, one strand shown
Procedure, shortened: as §1

EHF = target: T5, EHF (Homo sapiens, UniProt Q9NZC4 1-300); details: protein: recombinant; tags: N-terminal GST; dsDNA, one strand shown
T5 sequence: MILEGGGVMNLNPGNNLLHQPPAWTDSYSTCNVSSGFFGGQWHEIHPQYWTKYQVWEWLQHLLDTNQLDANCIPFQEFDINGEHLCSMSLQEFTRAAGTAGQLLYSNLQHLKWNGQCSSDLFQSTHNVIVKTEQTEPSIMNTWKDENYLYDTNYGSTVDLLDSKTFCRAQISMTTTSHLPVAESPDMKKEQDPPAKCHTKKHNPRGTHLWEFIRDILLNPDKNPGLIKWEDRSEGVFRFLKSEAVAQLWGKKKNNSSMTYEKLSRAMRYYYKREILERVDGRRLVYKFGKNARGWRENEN
Procedure, shortened: as §1

SPI1 = SPI1 (Homo sapiens, UniProt P17947 1-270); details: protein: recombinant; tags: N-terminal GST; dsDNA, one strand shown
Procedure, shortened: as §1

SPIB = SPIB (Homo sapiens, UniProt Q01892 1-262); details: protein: recombinant; tags: N-terminal GST; dsDNA, one strand shown
Procedure, shortened: as §1

ELK3 = target: T6, ELK3 (Homo sapiens, UniProt P41970 1-407); details: protein: recombinant; tags: N-terminal GST; dsDNA, one strand shown
T6 sequence: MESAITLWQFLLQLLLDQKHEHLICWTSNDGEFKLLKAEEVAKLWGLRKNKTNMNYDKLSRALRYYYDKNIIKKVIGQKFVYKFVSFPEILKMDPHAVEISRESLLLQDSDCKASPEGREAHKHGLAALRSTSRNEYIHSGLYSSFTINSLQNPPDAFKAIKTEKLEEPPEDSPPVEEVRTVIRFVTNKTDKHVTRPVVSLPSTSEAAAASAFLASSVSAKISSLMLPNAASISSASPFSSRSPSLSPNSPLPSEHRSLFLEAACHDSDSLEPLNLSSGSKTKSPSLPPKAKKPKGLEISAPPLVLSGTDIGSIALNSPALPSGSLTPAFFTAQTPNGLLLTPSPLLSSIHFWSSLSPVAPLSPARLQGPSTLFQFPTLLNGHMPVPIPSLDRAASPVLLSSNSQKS
Procedure, shortened: as §1

FEV = target: T7, FEV (Homo sapiens, UniProt Q99581 1-238); details: protein: recombinant; tags: N-terminal GST; dsDNA, one strand shown
T7 sequence: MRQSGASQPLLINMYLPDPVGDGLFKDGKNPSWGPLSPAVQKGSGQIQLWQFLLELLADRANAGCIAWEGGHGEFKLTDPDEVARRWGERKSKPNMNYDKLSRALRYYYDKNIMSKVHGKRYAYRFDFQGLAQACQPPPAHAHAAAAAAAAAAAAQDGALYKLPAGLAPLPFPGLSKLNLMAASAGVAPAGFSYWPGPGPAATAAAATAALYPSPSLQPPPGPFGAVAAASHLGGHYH
Procedure, shortened: as §1

ETV5 = ETV5 (Homo sapiens, UniProt P41161 1-510); details: protein: recombinant; tags: N-terminal GST; dsDNA, one strand shown
Procedure, shortened: as §1

HSF1 = HSF1 (Homo sapiens, UniProt Q00613 1-529); details: protein: recombinant; tags: N-terminal GST; chain copies: 3; dsDNA, one strand shown
Procedure, shortened: as §1

SPIC = target: T8, SPIC (Homo sapiens, UniProt Q8N5J4 1-248); details: protein: recombinant; tags: N-terminal GST; dsDNA, one strand shown
T8 sequence: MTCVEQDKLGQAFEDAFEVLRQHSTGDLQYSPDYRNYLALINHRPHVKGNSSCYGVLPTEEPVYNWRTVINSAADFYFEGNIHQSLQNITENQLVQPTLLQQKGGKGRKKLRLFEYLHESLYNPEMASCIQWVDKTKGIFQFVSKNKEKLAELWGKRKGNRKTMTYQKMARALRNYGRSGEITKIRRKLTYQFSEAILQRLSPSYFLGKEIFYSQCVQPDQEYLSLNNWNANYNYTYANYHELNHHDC
Procedure, shortened: as §1

ELF4 = ELF4 (Homo sapiens, UniProt Q99607 1-663); details: protein: recombinant; tags: N-terminal GST; dsDNA, one strand shown
Procedure, shortened: as §1

ELK4 = target: T9, ELK4 (Homo sapiens, UniProt P28324-2 1-405); details: protein: recombinant; tags: N-terminal GST; dsDNA, one strand shown
T9 sequence: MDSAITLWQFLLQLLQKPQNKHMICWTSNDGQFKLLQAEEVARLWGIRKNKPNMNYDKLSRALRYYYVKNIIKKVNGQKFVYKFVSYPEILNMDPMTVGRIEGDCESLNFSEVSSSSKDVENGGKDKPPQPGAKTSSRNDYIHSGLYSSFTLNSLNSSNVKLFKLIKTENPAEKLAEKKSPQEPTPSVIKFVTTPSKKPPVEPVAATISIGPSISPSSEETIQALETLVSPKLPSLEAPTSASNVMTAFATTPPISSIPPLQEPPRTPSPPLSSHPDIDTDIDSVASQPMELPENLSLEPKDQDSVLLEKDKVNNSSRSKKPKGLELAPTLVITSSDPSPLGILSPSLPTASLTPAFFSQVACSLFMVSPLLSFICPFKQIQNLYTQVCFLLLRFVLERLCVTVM
Procedure, shortened: as §1

ETV2 = target: T10, ETV2 (Homo sapiens, UniProt O00321 1-342); details: protein: recombinant; tags: N-terminal GST; dsDNA, one strand shown
T10 sequence: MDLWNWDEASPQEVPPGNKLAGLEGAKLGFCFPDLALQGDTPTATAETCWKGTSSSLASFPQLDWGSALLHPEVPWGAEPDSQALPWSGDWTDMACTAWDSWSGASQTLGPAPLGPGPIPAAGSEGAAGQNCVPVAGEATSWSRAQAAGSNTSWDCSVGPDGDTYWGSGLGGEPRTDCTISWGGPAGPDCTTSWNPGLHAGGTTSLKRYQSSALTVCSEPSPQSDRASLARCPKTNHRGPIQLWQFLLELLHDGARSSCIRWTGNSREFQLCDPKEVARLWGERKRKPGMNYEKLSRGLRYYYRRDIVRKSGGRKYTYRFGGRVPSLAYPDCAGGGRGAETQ
Procedure, shortened: as §1

ELF3 = target: T11, ELF3 (Homo sapiens, UniProt P78545 1-371); details: protein: recombinant; tags: N-terminal GST; dsDNA, one strand shown
T11 sequence: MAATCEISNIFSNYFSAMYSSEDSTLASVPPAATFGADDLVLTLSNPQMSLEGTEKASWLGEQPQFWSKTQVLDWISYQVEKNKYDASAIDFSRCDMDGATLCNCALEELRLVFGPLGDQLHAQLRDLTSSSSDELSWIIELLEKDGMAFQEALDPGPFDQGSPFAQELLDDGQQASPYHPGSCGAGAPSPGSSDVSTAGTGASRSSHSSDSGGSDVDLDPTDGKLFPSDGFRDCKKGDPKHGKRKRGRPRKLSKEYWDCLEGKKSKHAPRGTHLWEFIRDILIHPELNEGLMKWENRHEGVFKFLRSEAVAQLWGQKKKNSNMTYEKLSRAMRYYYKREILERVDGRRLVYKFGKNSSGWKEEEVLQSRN
Procedure, shortened: as §1

CRX = CRX (Homo sapiens, UniProt O43186 1-299); details: protein: recombinant; tags: N-terminal GST; dsDNA, one strand shown
Procedure, shortened: as §1

ETV1 = ETV1 (Homo sapiens, UniProt P50549 1-477); details: protein: recombinant; tags: N-terminal GST; dsDNA, one strand shown
Procedure, shortened: as §1

Sequence of ELF1 (P32519 whole entry): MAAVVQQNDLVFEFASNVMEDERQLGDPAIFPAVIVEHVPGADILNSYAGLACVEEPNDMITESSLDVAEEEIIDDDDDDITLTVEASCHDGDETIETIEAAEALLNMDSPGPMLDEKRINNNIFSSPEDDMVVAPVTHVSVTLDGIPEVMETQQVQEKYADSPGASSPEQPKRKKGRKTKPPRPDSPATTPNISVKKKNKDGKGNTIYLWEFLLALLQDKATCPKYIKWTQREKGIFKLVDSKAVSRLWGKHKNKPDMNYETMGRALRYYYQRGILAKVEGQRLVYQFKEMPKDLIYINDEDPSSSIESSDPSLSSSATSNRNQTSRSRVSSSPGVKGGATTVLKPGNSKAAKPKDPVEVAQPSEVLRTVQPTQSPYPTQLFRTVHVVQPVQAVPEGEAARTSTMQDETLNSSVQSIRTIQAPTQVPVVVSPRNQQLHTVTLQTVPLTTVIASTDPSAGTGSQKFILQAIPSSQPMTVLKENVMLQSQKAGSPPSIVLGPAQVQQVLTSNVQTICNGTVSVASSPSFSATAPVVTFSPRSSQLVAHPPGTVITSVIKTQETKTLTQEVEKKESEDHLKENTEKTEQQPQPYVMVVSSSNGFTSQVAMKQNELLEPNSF
Sequence of ELF4 (Q99607 whole entry): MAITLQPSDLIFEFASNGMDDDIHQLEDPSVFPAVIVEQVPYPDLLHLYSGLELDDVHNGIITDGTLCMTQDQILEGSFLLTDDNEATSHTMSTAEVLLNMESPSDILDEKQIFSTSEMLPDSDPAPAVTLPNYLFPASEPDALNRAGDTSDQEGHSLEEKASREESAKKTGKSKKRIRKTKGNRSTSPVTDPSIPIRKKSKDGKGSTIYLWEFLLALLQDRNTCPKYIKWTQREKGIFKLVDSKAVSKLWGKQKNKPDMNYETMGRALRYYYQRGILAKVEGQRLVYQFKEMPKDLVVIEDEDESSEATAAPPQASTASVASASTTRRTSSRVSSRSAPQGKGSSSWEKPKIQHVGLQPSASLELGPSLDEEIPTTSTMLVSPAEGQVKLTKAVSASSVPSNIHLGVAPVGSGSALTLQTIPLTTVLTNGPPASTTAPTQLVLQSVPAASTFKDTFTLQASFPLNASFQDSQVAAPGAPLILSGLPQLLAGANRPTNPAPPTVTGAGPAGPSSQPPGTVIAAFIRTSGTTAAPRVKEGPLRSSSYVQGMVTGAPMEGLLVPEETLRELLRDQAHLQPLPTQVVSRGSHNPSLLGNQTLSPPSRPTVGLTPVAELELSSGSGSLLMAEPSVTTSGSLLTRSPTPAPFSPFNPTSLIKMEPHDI
Sequence of ETV5 (P41161 whole entry): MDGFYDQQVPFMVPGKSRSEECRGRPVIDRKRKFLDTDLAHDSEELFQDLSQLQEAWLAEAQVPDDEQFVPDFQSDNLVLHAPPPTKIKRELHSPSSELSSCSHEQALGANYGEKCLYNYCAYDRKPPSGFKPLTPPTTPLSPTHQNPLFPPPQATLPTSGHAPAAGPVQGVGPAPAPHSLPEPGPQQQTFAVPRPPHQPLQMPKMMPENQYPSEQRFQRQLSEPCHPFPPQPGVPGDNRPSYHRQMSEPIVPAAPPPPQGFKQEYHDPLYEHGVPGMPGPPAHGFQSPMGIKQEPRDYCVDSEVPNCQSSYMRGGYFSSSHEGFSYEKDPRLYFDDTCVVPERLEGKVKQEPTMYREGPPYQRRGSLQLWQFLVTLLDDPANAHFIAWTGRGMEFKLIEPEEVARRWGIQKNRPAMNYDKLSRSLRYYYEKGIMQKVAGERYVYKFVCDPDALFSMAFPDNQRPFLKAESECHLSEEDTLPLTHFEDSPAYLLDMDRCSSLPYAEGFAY
Sequence of CRX (O43186 whole entry): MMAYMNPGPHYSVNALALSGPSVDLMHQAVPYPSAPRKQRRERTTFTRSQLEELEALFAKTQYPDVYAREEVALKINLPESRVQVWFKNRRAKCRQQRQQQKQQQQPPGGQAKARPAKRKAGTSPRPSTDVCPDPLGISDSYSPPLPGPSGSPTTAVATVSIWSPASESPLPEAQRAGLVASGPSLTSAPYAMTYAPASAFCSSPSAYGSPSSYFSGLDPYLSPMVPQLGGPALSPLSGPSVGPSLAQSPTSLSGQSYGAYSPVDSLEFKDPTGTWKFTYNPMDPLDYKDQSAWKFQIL
Sequence of HSF1 (Q00613 whole entry): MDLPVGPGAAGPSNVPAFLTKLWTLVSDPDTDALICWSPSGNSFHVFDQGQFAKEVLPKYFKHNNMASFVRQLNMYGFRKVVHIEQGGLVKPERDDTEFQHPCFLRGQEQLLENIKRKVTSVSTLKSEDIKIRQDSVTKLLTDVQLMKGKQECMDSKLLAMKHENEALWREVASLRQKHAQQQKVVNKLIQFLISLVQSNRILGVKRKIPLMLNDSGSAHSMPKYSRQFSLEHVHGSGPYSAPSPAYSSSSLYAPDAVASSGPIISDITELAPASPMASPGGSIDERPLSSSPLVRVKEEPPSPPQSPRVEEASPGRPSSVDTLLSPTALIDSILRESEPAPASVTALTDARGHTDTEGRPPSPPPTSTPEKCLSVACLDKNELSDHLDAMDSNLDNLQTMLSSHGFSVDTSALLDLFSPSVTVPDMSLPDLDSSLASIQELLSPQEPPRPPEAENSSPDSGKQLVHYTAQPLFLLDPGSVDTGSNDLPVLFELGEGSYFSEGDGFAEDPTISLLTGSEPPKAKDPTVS
Sequence of SPIB (Q01892 whole entry): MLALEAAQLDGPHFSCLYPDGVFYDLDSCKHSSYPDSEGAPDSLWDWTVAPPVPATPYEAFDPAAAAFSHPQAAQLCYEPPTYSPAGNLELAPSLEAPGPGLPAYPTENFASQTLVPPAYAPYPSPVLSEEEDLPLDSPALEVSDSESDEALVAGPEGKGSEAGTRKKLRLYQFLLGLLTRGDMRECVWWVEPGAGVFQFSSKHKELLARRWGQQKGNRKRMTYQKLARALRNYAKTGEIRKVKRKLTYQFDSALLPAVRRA
Sequence of ETV1 (P50549 whole entry): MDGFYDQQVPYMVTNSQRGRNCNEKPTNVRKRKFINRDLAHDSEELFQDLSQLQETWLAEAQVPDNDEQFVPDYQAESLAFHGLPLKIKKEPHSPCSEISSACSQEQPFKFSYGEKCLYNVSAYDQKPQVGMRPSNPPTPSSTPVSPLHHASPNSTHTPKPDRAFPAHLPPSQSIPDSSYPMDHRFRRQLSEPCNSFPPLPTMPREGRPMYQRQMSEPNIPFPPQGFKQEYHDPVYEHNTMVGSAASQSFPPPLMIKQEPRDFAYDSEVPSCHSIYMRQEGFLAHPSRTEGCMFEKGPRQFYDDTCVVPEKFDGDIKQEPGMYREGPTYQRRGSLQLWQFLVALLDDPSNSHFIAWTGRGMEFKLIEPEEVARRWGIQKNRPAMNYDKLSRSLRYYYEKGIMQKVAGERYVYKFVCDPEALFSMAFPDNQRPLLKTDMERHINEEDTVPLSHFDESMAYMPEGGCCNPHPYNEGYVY

GTAAAT
binding signal (FLI1): 1.02 fold enrichment (6-mer frequency, TF over GST control)
binding signal (ELK1): 1.09 fold enrichment (6-mer frequency, TF over GST control)
binding signal (GABPA): 1.21 fold enrichment (6-mer frequency, TF over GST control)
binding signal (ERG): 1.14 fold enrichment (6-mer frequency, TF over GST control)
binding signal (ELF1): 1.16 fold enrichment (6-mer frequency, TF over GST control)
binding signal (EHF): 1.15 fold enrichment (6-mer frequency, TF over GST control)
binding signal (SPI1): 1.22 fold enrichment (6-mer frequency, TF over GST control)
binding signal (SPIB): 1.18 fold enrichment (6-mer frequency, TF over GST control)
binding signal (ELK3): 1.16 fold enrichment (6-mer frequency, TF over GST control)
binding signal (FEV): 1.09 fold enrichment (6-mer frequency, TF over GST control)
binding signal (ETV5): 1.13 fold enrichment (6-mer frequency, TF over GST control)
binding signal (HSF1): 1.22 fold enrichment (6-mer frequency, TF over GST control)
binding signal (SPIC): 1.09 fold enrichment (6-mer frequency, TF over GST control)
binding signal (ELF4): 1.14 fold enrichment (6-mer frequency, TF over GST control)
binding signal (ELK4): 1.14 fold enrichment (6-mer frequency, TF over GST control)
binding signal (ETV2): 1.06 fold enrichment (6-mer frequency, TF over GST control)
binding signal (ELF3): 1.25 fold enrichment (6-mer frequency, TF over GST control)
binding signal (CRX): 1.32 fold enrichment (6-mer frequency, TF over GST control)
binding signal (ETV1): 1.07 fold enrichment (6-mer frequency, TF over GST control)
